The supplement of paper PMC10849652
Of roughly 7,900 targets only a part is listed; those with a hit were picked by preference. About 0.6% of all pairs of compound and target were hits.

Columns and labels:
Experiment in all cases: log2 fold change, soluble protein after heating vs DMSO (PISA); higher = thermal stabilisation; K562 cells, 10 uM, 30 min; active = over 0.2 and 3.5 SD of the protein, either way, in both replicates (recomputed)
[1] = compound: CS(=O)(=O)c1ccc(-c2cnc(N)c(C(=O)Nc3ccccc3)n2)cc1
Procedure, shortened: (§1)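 Thermal stability values are relative to control samples and come from duplicates. They are expressed as log2 fold changes. For measurement, K562 cells (2×10^6 cells/mL) received 10 μM compound for 30 min, and aliquots were heated for 3 min over 48°C-58°C, pooled, and extracted at 4°C in PBS with 0.5% NP-40. Soluble protein, the supernatant after 21,000xg for 90 min, was quantified by TMTpro 16plex LC-MS/MS with equalised channel sums.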

crizotinib = compound: C[C@@H](Oc1cc(-c2cnn(C3CCNCC3)c2)cnc1N)c1c(Cl)ccc(F)c1Cl [crizotinib]
Procedure, shortened: as §1

[2] = compound: C[C@@H]1COCCN1C2=NC(=NC(=C2)C3(CC3)S(=O)(=O)C)C4=C5C=CNC5=CC=C4
Procedure, shortened: as §1

[3] = compound: C[C@H](C1=CC=C(C=C1)C(=O)NC2=C3C=CNC3=NC=C2)N
Procedure, shortened: as §1

duvelisib = compound: C[C@H](Nc1ncnc2nc[nH]c12)c1cc2cccc(Cl)c2c(=O)n1-c1ccccc1 [duvelisib]
Procedure, shortened: as §1

gandotinib = compound: Cc1cc(Nc2cc(CN3CCOCC3)c3nc(C)c(Cc4ccc(Cl)cc4F)n3n2)n[nH]1 [gandotinib]
Procedure, shortened: as §1

tozasertib = compound: Cc1cc(Nc2cc(N3CCN(C)CC3)nc(Sc3ccc(NC(=O)C4CC4)cc3)n2)n[nH]1 [tozasertib]
Procedure, shortened: as §1

[4] = compound: Cc1cc(SCc2sc(-c3ccc(C(F)(F)F)cc3)nc2C)ccc1OCC(=O)O
Procedure, shortened: as §1

doramapimod = compound: Cc1ccc(-n2nc(C(C)(C)C)cc2NC(=O)Nc2ccc(OCCN3CCOCC3)c3ccccc23)cc1 [doramapimod]
Procedure, shortened: as §1

ispinesib = compound: Cc1ccc(C(=O)N(CCCN)[C@@H](c2nc3cc(Cl)ccc3c(=O)n2Cc2ccccc2)C(C)C)cc1 [ispinesib]
Procedure, shortened: as §1

bafetinib = compound: Cc1ccc(NC(=O)c2ccc(CN3CC[C@H](N(C)C)C3)c(C(F)(F)F)c2)cc1Nc1nccc(-c2cncnc2)n1 [bafetinib]
Procedure, shortened: as §1

[5] = compound: Cc1cccc(CC(=O)N2CCc3c2ccc(-c2cn(C)c4ncnc(N)c24)c3F)n1
Procedure, shortened: as §1

nilotinib = compound: Cc1cn(-c2cc(NC(=O)c3ccc(C)c(Nc4nccc(-c5cccnc5)n4)c3)cc(C(F)(F)F)c2)cn1 [nilotinib]
Procedure, shortened: as §1

[6] = compound: Cc1nc(Nc2n[nH]c3c2CN(C(=O)N[C@H](CN(C)C)c2ccccc2)C3(C)C)c2sccc2n1
Procedure, shortened: as §1

dasatinib = compound: Cc1nc(Nc2ncc(C(=O)Nc3c(C)cccc3Cl)s2)cc(N2CCN(CCO)CC2)n1 [dasatinib]
Procedure, shortened: as §1

[7] = compound: Cc1ncc(-c2ccnc(Nc3ccc(S(C)(=O)=O)cc3)n2)n1C(C)C
Procedure, shortened: as §1

[8] = compound: Cn1cc(-c2ccc3c(c2)CCN3C(=O)Cc2cccc(C(F)(F)F)c2)c2c(N)ncnc21
Procedure, shortened: as §1

[9] = compound: Cn1cc(-c2ccc3nnc(C(F)(F)c4ccc5ncccc5c4)n3n2)cn1
Procedure, shortened: as §1

tipifarnib = compound: Cn1cncc1[C@@](N)(c1ccc(Cl)cc1)c1ccc2c(c1)c(-c1cccc(Cl)c1)cc(=O)n2C [tipifarnib]
Procedure, shortened: as §1

mubritinib = compound: FC(F)(F)c1ccc(/C=C/c2nc(COc3ccc(CCCCn4ccnn4)cc3)co2)cc1 [mubritinib]
Procedure, shortened: as §1

Measured: log2 fold change

PHKG2 (UniProt P15735)
Chain of UniProt P15735 (P15735 whole entry, looked up): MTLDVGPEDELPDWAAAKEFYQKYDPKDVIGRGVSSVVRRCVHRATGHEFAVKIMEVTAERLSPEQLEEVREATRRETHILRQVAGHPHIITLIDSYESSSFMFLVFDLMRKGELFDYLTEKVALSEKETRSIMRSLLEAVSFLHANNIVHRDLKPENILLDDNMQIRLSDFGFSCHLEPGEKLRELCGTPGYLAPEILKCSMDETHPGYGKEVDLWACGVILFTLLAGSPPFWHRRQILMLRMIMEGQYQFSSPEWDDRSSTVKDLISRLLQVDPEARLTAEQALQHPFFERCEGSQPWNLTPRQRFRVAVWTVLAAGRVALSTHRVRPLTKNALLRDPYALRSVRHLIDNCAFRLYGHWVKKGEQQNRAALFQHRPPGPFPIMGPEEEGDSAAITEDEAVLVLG
active: [6] 0.321
inactive: [1] 0.015 | crizotinib 0 | [2] -0.097 | [3] 0.053 | duvelisib -0.077 | gandotinib -0.017 | tozasertib -0.134 | [4] -0.006 | doramapimod 0.044 | ispinesib 0.018 | bafetinib -0.047 | [5] 0.044 | nilotinib -0.177 | dasatinib -0.306 | [7] 0.011 | [8] -0.024 | [9] -0.017 | tipifarnib -0.046 | mubritinib -0.127

PHKA2 (UniProt P46019)
Chain of UniProt P46019 (P46019 whole entry, looked up): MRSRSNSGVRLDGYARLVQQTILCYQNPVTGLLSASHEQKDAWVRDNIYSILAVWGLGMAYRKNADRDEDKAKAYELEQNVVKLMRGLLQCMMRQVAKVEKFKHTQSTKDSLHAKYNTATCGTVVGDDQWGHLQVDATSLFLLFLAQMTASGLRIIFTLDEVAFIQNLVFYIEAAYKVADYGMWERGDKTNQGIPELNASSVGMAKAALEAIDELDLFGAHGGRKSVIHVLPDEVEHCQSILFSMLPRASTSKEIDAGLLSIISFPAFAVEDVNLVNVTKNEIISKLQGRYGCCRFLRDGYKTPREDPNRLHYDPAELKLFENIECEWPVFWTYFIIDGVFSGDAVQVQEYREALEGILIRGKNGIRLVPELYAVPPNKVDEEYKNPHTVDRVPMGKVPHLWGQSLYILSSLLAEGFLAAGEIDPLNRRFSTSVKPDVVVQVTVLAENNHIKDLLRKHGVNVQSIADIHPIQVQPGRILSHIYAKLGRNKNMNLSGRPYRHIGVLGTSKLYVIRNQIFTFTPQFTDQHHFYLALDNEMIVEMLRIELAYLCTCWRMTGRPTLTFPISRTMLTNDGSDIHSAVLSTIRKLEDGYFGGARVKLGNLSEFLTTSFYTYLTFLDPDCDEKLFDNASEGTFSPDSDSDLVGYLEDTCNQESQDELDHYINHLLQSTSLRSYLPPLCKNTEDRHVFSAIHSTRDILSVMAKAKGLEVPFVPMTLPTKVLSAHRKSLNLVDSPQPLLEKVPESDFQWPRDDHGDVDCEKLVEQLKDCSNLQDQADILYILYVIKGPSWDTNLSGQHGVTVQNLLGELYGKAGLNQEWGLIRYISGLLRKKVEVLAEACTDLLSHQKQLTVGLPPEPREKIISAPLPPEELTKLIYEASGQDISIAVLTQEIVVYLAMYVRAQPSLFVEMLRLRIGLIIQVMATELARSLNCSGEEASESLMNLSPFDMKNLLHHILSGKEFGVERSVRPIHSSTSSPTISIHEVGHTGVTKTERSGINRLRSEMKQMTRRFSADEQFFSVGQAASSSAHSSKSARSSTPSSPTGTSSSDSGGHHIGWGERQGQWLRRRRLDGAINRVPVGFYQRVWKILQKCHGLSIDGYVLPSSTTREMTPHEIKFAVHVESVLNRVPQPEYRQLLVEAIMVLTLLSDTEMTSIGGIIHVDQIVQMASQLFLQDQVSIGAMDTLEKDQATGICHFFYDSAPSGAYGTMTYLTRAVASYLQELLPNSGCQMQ
inactive: [1] -0.247 | crizotinib -0.076 | [2] 0.051 | [3] -0.108 | duvelisib 0.022 | gandotinib -0.083 | tozasertib -0.052 | [4] 0.071 | doramapimod 0.053 | ispinesib -0.013 | bafetinib -0.107 | [5] -0.037 | nilotinib -0.239 | [6] 0.119 | dasatinib -0.07 | [7] -0.157 | [8] 0.033 | [9] -0.051 | tipifarnib -0.055 | mubritinib 0.082

PHAX (UniProt Q9H814)
inactive: [1] -0.034 | crizotinib 0.097 | [2] -0.036 | [3] -0.01 | duvelisib 0.07 | gandotinib 0.035 | tozasertib 0.082 | [4] -0.062 | doramapimod -0.016 | ispinesib 0.017 | bafetinib -0.056 | [5] -0.117 | nilotinib 0.028 | [6] -0.176 | dasatinib 0.03 | [7] -0.096 | [8] -0.033 | [9] 0.006 | tipifarnib 0.011 | mubritinib 0.013

PEX7 (UniProt O00628)
inactive: [1] -0.011 | crizotinib -0.037 | [2] 0.121 | [3] 0.024 | duvelisib 0.04 | gandotinib -0.005 | tozasertib -0.042 | [4] 0.145 | doramapimod 0.002 | ispinesib -0.078 | bafetinib 0.101 | [5] -0.025 | nilotinib -0.047 | [6] 0.048 | dasatinib -0.025 | [7] -0.007 | [8] 0.05 | [9] 0.04 | tipifarnib 0.034 | mubritinib 0.085

PSMB4 (UniProt P28070)
Chain of UniProt P28070 (P28070 whole entry, looked up): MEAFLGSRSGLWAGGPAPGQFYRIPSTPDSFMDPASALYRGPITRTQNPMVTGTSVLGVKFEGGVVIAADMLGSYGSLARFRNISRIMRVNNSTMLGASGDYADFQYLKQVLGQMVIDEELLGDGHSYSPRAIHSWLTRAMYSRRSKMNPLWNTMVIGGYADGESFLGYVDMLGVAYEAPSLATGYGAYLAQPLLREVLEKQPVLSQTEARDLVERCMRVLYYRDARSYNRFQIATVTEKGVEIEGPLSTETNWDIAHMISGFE
inactive: [1] 0.014 | crizotinib 0.03 | [2] -0.09 | [3] 0.064 | duvelisib -0.04 | gandotinib 0.08 | tozasertib -0.002 | [4] -0.018 | doramapimod 0.021 | ispinesib 0.015 | bafetinib 0.051 | [5] -0.052 | nilotinib 0 | [6] 0.063 | dasatinib 0.076 | [7] -0.015 | [8] -0.03 | [9] 0.014 | tipifarnib 0.047 | mubritinib 0.009

PSMD13 (UniProt Q9UNM6)
Chain of UniProt Q9UNM6 (Q9UNM6 whole entry, looked up): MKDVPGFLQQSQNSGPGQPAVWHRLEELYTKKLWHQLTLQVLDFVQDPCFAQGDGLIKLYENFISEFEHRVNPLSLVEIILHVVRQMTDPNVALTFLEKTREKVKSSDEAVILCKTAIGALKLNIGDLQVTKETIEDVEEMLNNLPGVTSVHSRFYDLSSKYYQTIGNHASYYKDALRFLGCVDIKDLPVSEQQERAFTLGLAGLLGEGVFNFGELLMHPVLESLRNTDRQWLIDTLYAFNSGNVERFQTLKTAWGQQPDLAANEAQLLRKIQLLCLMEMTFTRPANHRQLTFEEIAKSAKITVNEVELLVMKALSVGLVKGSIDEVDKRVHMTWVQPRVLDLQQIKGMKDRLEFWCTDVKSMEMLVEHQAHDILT
inactive: [1] 0.048 | crizotinib 0.008 | [2] -0.012 | [3] 0.092 | duvelisib -0.028 | gandotinib -0.016 | tozasertib 0.062 | [4] 0.052 | doramapimod 0.026 | ispinesib -0.008 | bafetinib 0.126 | [5] 0.003 | nilotinib -0.002 | [6] 0.082 | dasatinib 0.023 | [7] -0.018 | [8] -0.114 | [9] -0.008 | tipifarnib 0.095 | mubritinib -0.019

PEA15 isoform 2 (UniProt Q15121)
Chain of UniProt Q15121 (Q15121 whole entry, looked up): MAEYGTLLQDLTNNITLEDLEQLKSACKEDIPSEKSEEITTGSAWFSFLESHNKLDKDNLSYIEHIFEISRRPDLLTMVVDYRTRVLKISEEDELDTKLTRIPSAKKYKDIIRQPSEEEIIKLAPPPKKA
inactive: [1] 0.012 | crizotinib 0.136 | [2] 0.141 | [3] -0.048 | duvelisib 0.074 | gandotinib -0.073 | tozasertib 0.103 | [4] 0.048 | doramapimod 0.003 | ispinesib 0.034 | bafetinib -0.077 | [5] -0.008 | nilotinib 0 | dasatinib -0.026 | [7] -0.004 | [8] 0.036 | [9] 0.021 | tipifarnib 0.04 | mubritinib 0.054
active: [6] -0.4

PUF60 (UniProt Q9UHX1)
Chain of UniProt Q9UHX1 (Q9UHX1 whole entry, looked up): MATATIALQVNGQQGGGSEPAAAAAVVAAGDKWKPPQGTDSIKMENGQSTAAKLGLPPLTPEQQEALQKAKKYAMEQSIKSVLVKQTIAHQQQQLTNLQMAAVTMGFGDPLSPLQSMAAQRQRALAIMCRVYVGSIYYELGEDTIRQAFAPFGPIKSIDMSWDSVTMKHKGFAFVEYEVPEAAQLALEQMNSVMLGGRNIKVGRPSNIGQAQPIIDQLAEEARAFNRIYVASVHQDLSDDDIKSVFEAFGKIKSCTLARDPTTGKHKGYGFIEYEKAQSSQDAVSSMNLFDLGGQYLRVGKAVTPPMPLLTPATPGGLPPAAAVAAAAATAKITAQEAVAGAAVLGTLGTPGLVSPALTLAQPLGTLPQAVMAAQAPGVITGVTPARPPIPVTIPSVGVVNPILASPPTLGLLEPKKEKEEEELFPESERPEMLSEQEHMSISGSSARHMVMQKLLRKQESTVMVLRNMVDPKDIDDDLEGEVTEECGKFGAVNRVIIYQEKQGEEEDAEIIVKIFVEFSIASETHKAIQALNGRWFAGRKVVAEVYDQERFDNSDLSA
inactive: [1] -0.012 | crizotinib 0.031 | [2] 0.025 | [3] -0.199 | duvelisib 0.01 | gandotinib -0.09 | tozasertib 0.081 | [4] 0.056 | doramapimod -0.041 | ispinesib 0.039 | bafetinib 0.077 | [5] -0.04 | nilotinib -0.022 | dasatinib -0.085 | [7] -0.001 | [8] 0.008 | [9] -0.046 | tipifarnib -0.034 | mubritinib 0.024
active: [6] -0.703

PIK3CB (UniProt P42338)
inactive: [1] 0.043 | crizotinib -0.077 | [2] 0.064 | [3] 0.034 | gandotinib -0.041 | tozasertib -0.075 | [4] 0.06 | doramapimod 0 | ispinesib -0.057 | bafetinib -0.075 | [5] 0.028 | nilotinib -0.084 | [6] -0.056 | dasatinib -0.209 | [7] 0.034 | [8] -0.002 | [9] 0.049 | tipifarnib -0.105 | mubritinib 0.037
active: duvelisib 0.318

PRPF3 (UniProt O43395)
Chain of UniProt O43395 (O43395 whole entry, looked up): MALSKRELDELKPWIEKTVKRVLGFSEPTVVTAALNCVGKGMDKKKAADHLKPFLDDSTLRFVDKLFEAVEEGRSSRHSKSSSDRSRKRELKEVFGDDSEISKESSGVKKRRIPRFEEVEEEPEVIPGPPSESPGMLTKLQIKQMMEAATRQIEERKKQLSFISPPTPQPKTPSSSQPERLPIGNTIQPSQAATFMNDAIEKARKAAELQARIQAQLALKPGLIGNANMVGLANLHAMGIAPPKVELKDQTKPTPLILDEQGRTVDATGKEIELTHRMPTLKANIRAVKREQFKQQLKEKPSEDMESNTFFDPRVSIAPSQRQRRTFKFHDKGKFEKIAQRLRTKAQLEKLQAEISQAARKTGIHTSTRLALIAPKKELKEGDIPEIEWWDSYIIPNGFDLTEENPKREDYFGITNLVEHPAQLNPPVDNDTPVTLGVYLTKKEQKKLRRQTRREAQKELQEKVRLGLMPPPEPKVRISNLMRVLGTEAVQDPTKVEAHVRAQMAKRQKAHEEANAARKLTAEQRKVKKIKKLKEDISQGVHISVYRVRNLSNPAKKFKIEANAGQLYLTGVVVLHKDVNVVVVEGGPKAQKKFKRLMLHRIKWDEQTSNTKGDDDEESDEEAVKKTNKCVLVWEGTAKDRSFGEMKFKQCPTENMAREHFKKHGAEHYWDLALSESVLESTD
inactive: [1] 0.009 | crizotinib -0.025 | [2] 0.114 | [3] 0.193 | duvelisib 0.053 | gandotinib -0.067 | tozasertib 0.007 | [4] 0.174 | doramapimod -0.024 | ispinesib 0.025 | bafetinib 0.048 | [5] 0.072 | nilotinib -0.044 | [6] -0.201 | dasatinib -0.114 | [7] -0.152 | [8] -0.149 | [9] 0.018 | tipifarnib -0.011 | mubritinib 0.118

PRPF38B (UniProt Q5VTL8)
inactive: [1] -0.051 | crizotinib -0.026 | [2] 0.058 | duvelisib 0.023 | gandotinib 0.001 | tozasertib -0.022 | [4] -0.002 | doramapimod 0.005 | ispinesib 0.193 | bafetinib -0.016 | [5] -0.015 | nilotinib 0.049 | dasatinib -0.022 | [7] -0.008 | [8] 0.012 | [9] -0.04 | tipifarnib -0.067 | mubritinib 0.004
active: [3] -0.269 | [6] -1.9

PCYT1B (UniProt Q9Y5K3)
Chain of UniProt Q9Y5K3 (Q9Y5K3 whole entry, looked up): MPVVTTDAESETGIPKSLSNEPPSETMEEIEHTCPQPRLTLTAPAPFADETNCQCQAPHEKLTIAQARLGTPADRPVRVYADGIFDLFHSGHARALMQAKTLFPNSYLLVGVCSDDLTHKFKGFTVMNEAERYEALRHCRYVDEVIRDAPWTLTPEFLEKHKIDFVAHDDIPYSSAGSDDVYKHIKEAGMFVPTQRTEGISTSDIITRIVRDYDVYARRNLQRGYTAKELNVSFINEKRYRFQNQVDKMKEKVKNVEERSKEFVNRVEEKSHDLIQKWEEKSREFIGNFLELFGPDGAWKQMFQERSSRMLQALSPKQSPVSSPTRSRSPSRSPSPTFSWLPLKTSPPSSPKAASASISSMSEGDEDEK
active: nilotinib -1.28
inactive: [1] -0.008 | crizotinib -0.109 | [2] 0.147 | [3] -0.109 | duvelisib -0.019 | gandotinib -0.088 | tozasertib 0.024 | [4] 0.044 | doramapimod -0.036 | ispinesib 0.12 | bafetinib -0.193 | [5] -0.068 | [6] -0.105 | dasatinib -0.142 | [7] -0.089 | [8] -0.024 | [9] -0.037 | tipifarnib -0.053 | mubritinib 0.168

POLR2M (UniProt P0CAP2)
Chain of UniProt P0CAP2 (P0CAP2 whole entry, looked up): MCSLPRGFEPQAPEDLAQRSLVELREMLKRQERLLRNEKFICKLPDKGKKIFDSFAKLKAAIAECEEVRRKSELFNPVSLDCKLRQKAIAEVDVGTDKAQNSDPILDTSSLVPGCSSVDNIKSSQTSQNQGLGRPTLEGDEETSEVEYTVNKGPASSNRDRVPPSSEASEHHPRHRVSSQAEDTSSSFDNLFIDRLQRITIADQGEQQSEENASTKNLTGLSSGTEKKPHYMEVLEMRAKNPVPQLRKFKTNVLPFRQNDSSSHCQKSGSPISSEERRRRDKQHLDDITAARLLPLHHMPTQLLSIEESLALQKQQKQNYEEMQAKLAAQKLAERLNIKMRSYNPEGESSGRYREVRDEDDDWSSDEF
inactive: [1] 0.028 | crizotinib 0.074 | [2] 0.097 | [3] 0.044 | duvelisib 0.164 | gandotinib 0.141 | tozasertib -0.052 | [4] 0.012 | doramapimod 0.013 | ispinesib -0.055 | bafetinib -0.029 | [5] -0.015 | nilotinib -0.011 | [6] 0.034 | dasatinib 0.055 | [7] 0.138 | [8] -0.051 | [9] -0.024 | tipifarnib 0.035 | mubritinib -0.037

PSMC5 (UniProt P62195)
Chain of UniProt P62195 (P62195 whole entry, looked up): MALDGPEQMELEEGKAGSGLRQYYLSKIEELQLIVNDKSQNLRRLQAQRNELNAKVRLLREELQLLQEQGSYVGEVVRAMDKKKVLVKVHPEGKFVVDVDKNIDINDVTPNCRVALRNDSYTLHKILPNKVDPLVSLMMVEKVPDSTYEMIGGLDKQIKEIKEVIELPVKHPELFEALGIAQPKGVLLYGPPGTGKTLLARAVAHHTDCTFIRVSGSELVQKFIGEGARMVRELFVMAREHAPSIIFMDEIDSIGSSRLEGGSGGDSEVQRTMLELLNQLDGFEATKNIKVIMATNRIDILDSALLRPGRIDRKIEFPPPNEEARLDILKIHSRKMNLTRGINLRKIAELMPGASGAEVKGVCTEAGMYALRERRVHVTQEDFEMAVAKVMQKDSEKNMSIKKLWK
inactive: [1] 0.025 | crizotinib 0.001 | [2] -0.07 | [3] 0.057 | duvelisib -0.028 | gandotinib 0.017 | tozasertib 0.04 | [4] 0.036 | doramapimod 0.028 | ispinesib -0.007 | bafetinib 0.078 | [5] 0.035 | nilotinib -0.041 | [6] 0.035 | dasatinib 0.033 | [7] -0.014 | [8] -0.113 | [9] -0.006 | tipifarnib 0.09 | mubritinib -0.014

PLIN2 (UniProt Q99541)
inactive: [1] -0.103 | [2] 0.054 | [3] 0.03 | duvelisib 0.098 | gandotinib -0.31 | tozasertib -0.086 | [4] 0.031 | doramapimod -0.092 | bafetinib -0.326 | [5] 0.037 | nilotinib 0.184 | [6] 0.03 | dasatinib -0.219 | [7] 0.04 | [8] -0.016 | [9] 0.047 | tipifarnib -0.105 | mubritinib 0.027
active: crizotinib -0.841 | ispinesib -2.6

PPIL1 (UniProt Q9Y3C6)
Chain of UniProt Q9Y3C6 (Q9Y3C6 whole entry, looked up): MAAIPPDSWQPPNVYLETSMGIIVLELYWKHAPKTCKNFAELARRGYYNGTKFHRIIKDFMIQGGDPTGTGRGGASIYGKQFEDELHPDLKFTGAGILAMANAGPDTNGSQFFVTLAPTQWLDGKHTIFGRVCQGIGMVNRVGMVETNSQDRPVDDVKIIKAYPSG
inactive: [1] -0.029 | crizotinib 0.038 | [2] 0.018 | [3] 0.012 | duvelisib 0 | gandotinib 0.045 | tozasertib -0.01 | [4] 0.014 | doramapimod 0.031 | ispinesib -0.089 | bafetinib 0.024 | [5] -0.002 | nilotinib -0.029 | [6] 0.046 | dasatinib -0.042 | [7] 0.073 | [8] -0.063 | [9] -0.022 | tipifarnib -0.088 | mubritinib 0.01
